# High-throughput results from PubChem BioAssay.
# Only some compounds are listed: those with a hit (about 0.3% of all), similar ones and a draw of the others.
# mcGAS inh = mouse cGAS inhibition by luminescence; Q8C6L5; recombinant cGAS, Kinase-Glo ATP depletion luminescence; inhibition, % at 12.5 µM; hit rate 0.15% among 160,000
# Target sequence (Q8C6L5 whole entry, looked up): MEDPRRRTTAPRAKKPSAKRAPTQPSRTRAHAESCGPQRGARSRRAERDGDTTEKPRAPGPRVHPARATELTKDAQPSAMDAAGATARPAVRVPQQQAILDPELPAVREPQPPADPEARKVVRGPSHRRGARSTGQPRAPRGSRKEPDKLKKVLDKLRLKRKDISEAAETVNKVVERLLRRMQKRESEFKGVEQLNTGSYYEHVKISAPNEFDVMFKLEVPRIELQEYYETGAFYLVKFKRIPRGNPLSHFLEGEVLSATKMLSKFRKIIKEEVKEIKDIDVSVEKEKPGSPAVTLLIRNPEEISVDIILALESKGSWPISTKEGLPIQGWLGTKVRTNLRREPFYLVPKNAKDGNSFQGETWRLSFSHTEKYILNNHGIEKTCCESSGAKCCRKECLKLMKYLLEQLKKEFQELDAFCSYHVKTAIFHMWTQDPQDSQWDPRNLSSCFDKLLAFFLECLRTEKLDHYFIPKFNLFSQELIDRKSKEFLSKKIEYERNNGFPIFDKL
# hcGAS lum = human cGAS inhibition; Q8N884; recombinant h-cGAS, ATP depletion, Kinase-Glo luminescence; inhibition, % at 12.5 µM; hit rate 0.081% among 290,000; AID 1259398
# NPYLR7 agonist = activates Aedes aegypti NPYLR7 receptor; HEK293T NPYLR7/Galpha15, GCaMP6s calcium fluorescence; activation, % at 10 µM; hit rate 0.15% among 270,000; AID 1259423; in the data active = activation above about 40%
# Hits are given with their value; n = inactive; x = not tested or not shown. Cut-off read from the data, not from the text of the source, unless noted: active = inhibition above about 40%; inactive = the rest.
SMILES,mcGAS inh,hcGAS lum,NPYLR7 agonist
CSc1nnc2c(n1)OC(c1ccc(Br)cc1)Nc1ccccc1-2 (stereo not drawn),n,n,n
Cc1sc(-n2c(C)ccc2C)c(C(=O)O)c1C,n,n,n
CCOC(=O)c1ccc(N=c2oc3ccccc3cc2-c2nc3ccccc3[nH]2)cc1,n,n,n
Cc1ccc(NC2C=CS(=O)(=O)C2)cc1C (stereo not drawn),n,n,110.3
CCCCN=C(N)N=C(N)N,x,n,n
Cc1ccc(C(CC(=O)NCCC(c2ccccc2)c2ccccc2)c2c[nH]c3ccccc23)c(C)c1 (stereo not drawn),n,n,n
Cc1cc(CNC(=O)CC2(Cc3ccccc3)C(=O)N(C)c3ccccc32)n[nH]1 (stereo not drawn),n,n,n
O=C(Cn1cc(C2CC2)nn1)N1CCCc2cccc(Cl)c21,x,n,n
CCCC(=O)Nc1ccc(N2CCCC2)c(C(=O)NC2CCCCC2)c1,n,n,n
CC(C)C(NC(=O)c1cccc(F)c1)c1ccc2c(c1)OCCCO2 (stereo not drawn),x,n,n
CC(C)Oc1ccc(C(=O)N2CCCC(O)C2)cc1 (stereo not drawn),x,n,n
CCC(=O)Nc1sc2c(c1-c1nc3ccccc3s1)CCN(C(C)C)C2,97,80,n
Cc1cccc2ncc(C(=O)N3CCC4(CCNC(=O)CC4)CC3)c(=O)n12,x,n,n
O=C(Cc1ccc2c(c1)CCC2)NCC1CCN(c2ccccc2)C1 (stereo not drawn),n,n,49.1
O=C(CCCN1CCCC1=O)NC1CCCN(C2CCCCCC2)C1 (stereo not drawn),x,n,n
NC(=O)N/N=c1\oc2ccccc2cc1-c1nc2ccccc2[nH]1,48.2,n,n
C[N+]1=C(CC=Nc2ccccc2)SCC1,x,n,n
COc1ccc(/C(C)=N\OCC(=O)N2CCOC(COc3ccccc3OC)C2)cc1 (stereo not drawn),x,n,n
OCC1OC(Oc2ccccc2Cl)C(O)C(O)C1O (stereo not drawn),n,n,n
Cc1nc2ccccn2c1Sc1ccc(Cl)cc1,x,n,n
O=C(O)c1cc2cc(Cl)ccc2[nH]1,n,n,n
Nc1nc(-c2cc(I)c(O)c(I)c2)cs1,102,66,n
COc1ccc(/C=C2\SC(=S)N(C(CCSC)C(=O)O)C2=O)cc1OC (stereo not drawn),n,n,n
O=c1oc2ccc3ccccc3c2cc1-c1nnc(-c2ccccc2)o1,n,46.4,n
CCn1c(CCC(=O)NCCOC)nc2cc(S(=O)(=O)N3CCOCC3)ccc21,n,n,n
SMILES,mcGAS inh,hcGAS lum,NPYLR7 agonist
Cc1ccnc(SCc2cc(=O)c(OC(=O)COc3ccccc3C)co2)n1,n,n,n
CC(C)Oc1c(-c2ccco2)c(=O)c1=O,x,65.8,n
O=C1C(=Cc2cccnc2)Sc2ccccc21,65.4,n,n
Cc1ccc(CNC(=O)CSc2ccc(NC(=O)C3CC3)nn2)cc1,x,n,n
CCN1C(=Cc2cc(C)[n+](C3CCCCC3)c(C)c2)Sc2ccccc21,x,n,265.9
COc1ccc(NC(=O)CSc2ccc(-c3sc(C)nc3C)nn2)c(OC)c1,n,n,n
O=C(N[C@H]1CN[C@H](C(=O)NCCc2c[nH]c3ccccc23)C1)c1cccc(F)c1,n,n,n
CC(=O)Nc1nc(COC(=O)c2[nH]c(C)c(C(=O)OC(C)C)c2C)cs1,n,n,46
COc1ccc(NC(=O)N(CCC(C)C)C(C)c2nc3ccccc3c(=O)n2-c2ccc(Br)cc2)c(OC)c1 (stereo not drawn),n,n,x
O=C(O)c1cc2c(ccc3ccccc32)oc1=O,41.8,n,n
Cc1cccnc1NCCNC1CSCCSC1,x,n,n
Cc1csc(-c2cc3ccc(O)c(CN4CCN(CCO)CC4)c3oc2=O)n1,x,n,69
CCCn1c(=O)n(CC(=O)N(C)CC(=O)Nc2cc(C)ccc2C)c2ccccc21,x,n,n
C=CCNC(CC(=O)Nc1ccc2ccccc2c1)C(=O)O (stereo not drawn),n,n,n
O=C1C2C3C=CC(CC3)C2C(=O)N1/N=C\c1cc2c(cc1Br)OCO2 (stereo not drawn),n,n,n
COc1cc(/C=C2\SC(=S)N(C(C)C(=O)O)C2=O)ccc1O (stereo not drawn),n,n,82
Cc1c2ccccc2[nH]c2c1oc1cc(=O)ccc12,x,n,n
CCn1c(C(C)NC)nc2cc(Cl)ccc2c1=O (stereo not drawn),x,n,n
CC(C)N(Cc1cnn(C)c1)C(=O)C1CCC(=O)N(Cc2ccccn2)C1 (stereo not drawn),n,n,n
CC1CN(S(=O)(=O)NC2CCN(C3CCCC3)C2)CC(C)O1 (stereo not drawn),x,n,n
O=C(/C=C/c1ccccc1)N1CCCN(c2nc(Cc3ccccc3)nc3onc(-c4ccccc4)c23)CC1,n,n,n
Cc1cc(O)c(C=O)c2c1C(=O)Oc1c(COC(=O)/C=C/C(=O)O)c(O)c(C(=O)O)c(C)c1O2,67.1,68.6,x
C=CCOc1ccc(C=C(C#N)C(=O)c2ccc(OC)cc2)cc1,58,n,n
